# Measurements reported in article PMC7862700, “An all-to-all approach to the identification of sequence-specific readers for epigenetic DNA modifications on cytosine”.
# What was measured:
# Assay in all cases: DAPPL (digital affinity profiling via proximity ligation, sequencing); 10 mM Tris-HCl pH 7.5, 50 mM NaCl, 1 mM DTT, 4% glycerol, room temperature, 30 min; GST-TFs on glutathione beads, 16-mer random dsDNA library, 0.1% formaldehyde crosslink after washing; high values mean tight binding
# FEV = target: T1, FEV (Homo sapiens, UniProt Q99581 1-238); settings: protein: recombinant; tags: N-terminal GST; dsDNA, one strand shown
# T1 sequence: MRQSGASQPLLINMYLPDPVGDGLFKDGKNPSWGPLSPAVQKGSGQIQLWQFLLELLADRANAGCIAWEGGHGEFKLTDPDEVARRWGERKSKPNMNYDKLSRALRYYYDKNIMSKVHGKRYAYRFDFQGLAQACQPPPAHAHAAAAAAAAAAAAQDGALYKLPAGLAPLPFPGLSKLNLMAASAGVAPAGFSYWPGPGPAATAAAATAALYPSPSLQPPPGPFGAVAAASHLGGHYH
# Method in brief: (§1)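 Human transcription factors were made in yeast as GST fusions, captured on glutathione beads and barcoded with DNA. With a tag-only sample included, the pool was incubated with 200 nmole of a random double-stranded 16-mer DNA library in Tris/NaCl/DTT/glycerol buffer at room temperature for 30 min, then crosslinked with 0.1% formaldehyde after washing, ligated by proximity, amplified and sequenced. For binding signal, each hexamer's read frequency for a factor is divided by its frequency for the tag-only sample.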
# ETV5 = ETV5 (Homo sapiens, UniProt P41161 1-510); settings: protein: recombinant; tags: N-terminal GST; dsDNA, one strand shown
# Method in brief: as §1
# HSF1 = HSF1 (Homo sapiens, UniProt Q00613 1-529); settings: protein: recombinant; tags: N-terminal GST; chain copies: 3; dsDNA, one strand shown
# Method in brief: as §1
# SPIC = target: T2, SPIC (Homo sapiens, UniProt Q8N5J4 1-248); settings: protein: recombinant; tags: N-terminal GST; dsDNA, one strand shown
# T2 sequence: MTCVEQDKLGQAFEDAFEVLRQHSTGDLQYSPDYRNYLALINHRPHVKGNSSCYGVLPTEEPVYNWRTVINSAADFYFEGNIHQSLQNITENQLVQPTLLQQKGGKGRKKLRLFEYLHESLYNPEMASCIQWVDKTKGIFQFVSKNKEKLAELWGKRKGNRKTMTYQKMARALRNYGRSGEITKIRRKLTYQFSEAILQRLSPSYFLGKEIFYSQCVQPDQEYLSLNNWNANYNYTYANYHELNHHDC
# Method in brief: as §1
# ELF4 = ELF4 (Homo sapiens, UniProt Q99607 1-663); settings: protein: recombinant; tags: N-terminal GST; dsDNA, one strand shown
# Method in brief: as §1
# ELK4 = target: T3, ELK4 (Homo sapiens, UniProt P28324-2 1-405); settings: protein: recombinant; tags: N-terminal GST; dsDNA, one strand shown
# T3 sequence: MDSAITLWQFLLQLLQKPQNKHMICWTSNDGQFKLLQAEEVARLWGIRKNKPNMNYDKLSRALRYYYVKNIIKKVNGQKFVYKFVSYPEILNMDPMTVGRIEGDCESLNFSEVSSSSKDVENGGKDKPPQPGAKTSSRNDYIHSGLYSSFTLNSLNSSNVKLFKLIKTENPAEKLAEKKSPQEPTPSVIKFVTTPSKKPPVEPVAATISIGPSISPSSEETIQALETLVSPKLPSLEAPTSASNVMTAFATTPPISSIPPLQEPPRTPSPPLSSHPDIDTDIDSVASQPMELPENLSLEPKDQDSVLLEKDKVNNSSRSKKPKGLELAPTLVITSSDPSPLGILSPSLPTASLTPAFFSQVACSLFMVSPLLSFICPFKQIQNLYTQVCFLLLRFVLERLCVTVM
# Method in brief: as §1
# ETV2 = target: T4, ETV2 (Homo sapiens, UniProt O00321 1-342); settings: protein: recombinant; tags: N-terminal GST; dsDNA, one strand shown
# T4 sequence: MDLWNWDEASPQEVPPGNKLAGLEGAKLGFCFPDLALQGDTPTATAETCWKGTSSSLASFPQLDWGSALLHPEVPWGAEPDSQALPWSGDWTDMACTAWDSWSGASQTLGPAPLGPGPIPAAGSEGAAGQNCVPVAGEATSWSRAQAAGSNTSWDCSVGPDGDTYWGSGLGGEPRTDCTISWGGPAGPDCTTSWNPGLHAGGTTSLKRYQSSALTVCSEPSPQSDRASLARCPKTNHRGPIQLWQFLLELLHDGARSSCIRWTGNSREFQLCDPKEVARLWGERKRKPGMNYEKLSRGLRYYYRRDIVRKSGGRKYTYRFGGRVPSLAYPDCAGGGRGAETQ
# Method in brief: as §1
# ELF3 = target: T5, ELF3 (Homo sapiens, UniProt P78545 1-371); settings: protein: recombinant; tags: N-terminal GST; dsDNA, one strand shown
# T5 sequence: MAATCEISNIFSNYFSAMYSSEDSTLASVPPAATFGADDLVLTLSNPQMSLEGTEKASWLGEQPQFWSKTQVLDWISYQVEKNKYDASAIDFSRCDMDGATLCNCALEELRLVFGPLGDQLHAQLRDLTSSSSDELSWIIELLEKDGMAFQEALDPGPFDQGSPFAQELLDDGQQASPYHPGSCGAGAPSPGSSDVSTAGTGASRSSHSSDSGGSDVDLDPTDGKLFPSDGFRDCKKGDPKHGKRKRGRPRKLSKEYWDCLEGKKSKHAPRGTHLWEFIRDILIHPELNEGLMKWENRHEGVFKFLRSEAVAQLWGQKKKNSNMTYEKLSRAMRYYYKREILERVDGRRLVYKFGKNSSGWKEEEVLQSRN
# Method in brief: as §1
# CRX = CRX (Homo sapiens, UniProt O43186 1-299); settings: protein: recombinant; tags: N-terminal GST; dsDNA, one strand shown
# Method in brief: as §1
# ETV1 = ETV1 (Homo sapiens, UniProt P50549 1-477); settings: protein: recombinant; tags: N-terminal GST; dsDNA, one strand shown
# Method in brief: as §1
# ERF = target: T6, ERF (Homo sapiens, UniProt P50548 1-548); settings: protein: recombinant; tags: N-terminal GST; dsDNA, one strand shown
# T6 sequence: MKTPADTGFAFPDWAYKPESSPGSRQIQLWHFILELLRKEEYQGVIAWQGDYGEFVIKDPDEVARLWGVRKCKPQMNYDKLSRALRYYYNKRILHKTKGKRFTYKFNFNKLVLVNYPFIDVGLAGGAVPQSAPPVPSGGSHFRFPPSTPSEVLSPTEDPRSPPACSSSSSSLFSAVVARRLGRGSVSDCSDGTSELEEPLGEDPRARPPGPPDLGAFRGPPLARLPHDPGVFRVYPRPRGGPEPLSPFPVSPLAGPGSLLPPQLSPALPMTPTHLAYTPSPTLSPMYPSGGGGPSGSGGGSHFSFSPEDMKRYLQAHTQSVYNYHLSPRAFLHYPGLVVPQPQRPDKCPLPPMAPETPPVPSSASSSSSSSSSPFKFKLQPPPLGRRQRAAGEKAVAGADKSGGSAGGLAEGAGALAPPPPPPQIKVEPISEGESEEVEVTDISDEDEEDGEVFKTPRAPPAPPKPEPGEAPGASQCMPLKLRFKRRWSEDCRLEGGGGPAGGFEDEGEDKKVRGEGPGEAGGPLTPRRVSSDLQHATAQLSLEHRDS
# Method in brief: as §1
# ETV3L = target: T7, ETV3L (Homo sapiens, UniProt Q6ZN32 1-361); settings: protein: recombinant; tags: N-terminal GST; dsDNA, one strand shown
# T7 sequence: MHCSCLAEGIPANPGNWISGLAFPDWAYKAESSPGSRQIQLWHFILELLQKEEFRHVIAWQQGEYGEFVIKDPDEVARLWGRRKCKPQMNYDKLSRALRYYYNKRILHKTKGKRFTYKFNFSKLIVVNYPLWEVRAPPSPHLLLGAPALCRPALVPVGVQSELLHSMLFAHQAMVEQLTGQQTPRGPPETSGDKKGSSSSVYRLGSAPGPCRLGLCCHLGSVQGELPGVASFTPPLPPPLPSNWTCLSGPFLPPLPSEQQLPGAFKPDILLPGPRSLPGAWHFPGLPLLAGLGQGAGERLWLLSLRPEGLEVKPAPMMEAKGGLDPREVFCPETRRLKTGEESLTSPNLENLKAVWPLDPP
# Method in brief: as §1
# ETS2 = target: T8, ETS2 (Homo sapiens, UniProt P15036 1-469); settings: protein: recombinant; tags: N-terminal GST; dsDNA, one strand shown
# T8 sequence: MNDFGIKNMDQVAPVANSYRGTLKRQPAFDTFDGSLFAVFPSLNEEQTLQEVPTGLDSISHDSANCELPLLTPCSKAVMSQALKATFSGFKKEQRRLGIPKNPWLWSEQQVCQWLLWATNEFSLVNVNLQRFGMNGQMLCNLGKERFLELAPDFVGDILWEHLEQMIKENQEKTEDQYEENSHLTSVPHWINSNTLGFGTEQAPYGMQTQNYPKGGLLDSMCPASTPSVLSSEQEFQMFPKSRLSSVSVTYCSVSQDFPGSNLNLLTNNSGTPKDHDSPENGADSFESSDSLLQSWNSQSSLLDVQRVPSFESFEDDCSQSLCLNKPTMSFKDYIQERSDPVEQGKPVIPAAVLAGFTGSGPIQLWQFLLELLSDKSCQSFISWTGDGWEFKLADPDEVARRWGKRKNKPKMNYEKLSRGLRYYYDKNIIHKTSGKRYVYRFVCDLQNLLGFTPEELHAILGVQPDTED
# Method in brief: as §1
# SPDEF = target: T9, SPDEF (Homo sapiens, UniProt O95238 1-335); settings: protein: recombinant; tags: N-terminal GST; dsDNA, one strand shown
# T9 sequence: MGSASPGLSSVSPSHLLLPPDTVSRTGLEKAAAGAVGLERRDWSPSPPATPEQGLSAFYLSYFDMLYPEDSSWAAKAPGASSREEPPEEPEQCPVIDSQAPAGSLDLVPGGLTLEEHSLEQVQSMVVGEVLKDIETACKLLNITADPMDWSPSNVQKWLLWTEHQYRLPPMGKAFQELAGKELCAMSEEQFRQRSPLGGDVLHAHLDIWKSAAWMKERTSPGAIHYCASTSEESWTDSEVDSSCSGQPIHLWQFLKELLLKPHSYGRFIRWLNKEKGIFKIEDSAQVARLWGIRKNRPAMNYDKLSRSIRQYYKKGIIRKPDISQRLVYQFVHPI
# Method in brief: as §1
# ETV7 = target: T10, ETV7 (Homo sapiens, UniProt Q9Y603 1-341); settings: protein: recombinant; tags: N-terminal GST; dsDNA, one strand shown
# T10 sequence: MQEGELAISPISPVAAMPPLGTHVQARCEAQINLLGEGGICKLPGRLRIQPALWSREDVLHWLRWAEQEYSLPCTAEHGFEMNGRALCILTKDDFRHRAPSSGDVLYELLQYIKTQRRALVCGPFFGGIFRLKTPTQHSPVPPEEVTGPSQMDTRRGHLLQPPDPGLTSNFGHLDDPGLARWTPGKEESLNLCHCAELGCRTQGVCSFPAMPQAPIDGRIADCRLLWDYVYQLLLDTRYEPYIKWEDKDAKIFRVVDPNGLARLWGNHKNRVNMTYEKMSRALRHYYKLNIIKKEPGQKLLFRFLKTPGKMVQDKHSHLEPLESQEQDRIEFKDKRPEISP
# Method in brief: as §1
# ELF5 = target: T11, ELF5 (Homo sapiens, UniProt Q9UKW6-2 1-255); settings: protein: recombinant; tags: N-terminal GST; dsDNA, one strand shown
# T11 sequence: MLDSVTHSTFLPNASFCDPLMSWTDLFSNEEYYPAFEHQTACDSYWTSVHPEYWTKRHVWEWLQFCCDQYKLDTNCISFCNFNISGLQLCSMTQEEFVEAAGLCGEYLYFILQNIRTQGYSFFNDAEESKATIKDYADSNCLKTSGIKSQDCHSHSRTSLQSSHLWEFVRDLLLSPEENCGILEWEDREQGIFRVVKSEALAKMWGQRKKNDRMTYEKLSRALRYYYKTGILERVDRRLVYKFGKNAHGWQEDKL
# Method in brief: as §1
# ETV3 = target: T12, ETV3 (Homo sapiens, UniProt P41162-2 1-143); settings: protein: recombinant; tags: N-terminal GST; dsDNA, one strand shown
# T12 sequence: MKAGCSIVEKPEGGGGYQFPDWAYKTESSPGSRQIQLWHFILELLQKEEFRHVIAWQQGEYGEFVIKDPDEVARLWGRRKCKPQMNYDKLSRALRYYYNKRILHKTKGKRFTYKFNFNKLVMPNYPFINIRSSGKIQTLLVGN
# Method in brief: as §1
# ETV6 = ETV6 (Homo sapiens, UniProt P41212 1-452); settings: protein: recombinant; tags: N-terminal GST; dsDNA, one strand shown
# Method in brief: as §1
# Sequence of CRX (O43186 whole entry): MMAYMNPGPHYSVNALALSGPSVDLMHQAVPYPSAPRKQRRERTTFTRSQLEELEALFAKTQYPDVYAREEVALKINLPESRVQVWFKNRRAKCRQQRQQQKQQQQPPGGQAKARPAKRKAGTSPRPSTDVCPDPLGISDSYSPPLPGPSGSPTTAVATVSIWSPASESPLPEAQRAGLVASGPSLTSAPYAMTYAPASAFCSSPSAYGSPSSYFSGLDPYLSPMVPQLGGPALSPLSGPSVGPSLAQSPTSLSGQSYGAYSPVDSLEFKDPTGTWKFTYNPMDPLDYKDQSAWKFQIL
# Sequence of ETV6 (P41212 whole entry): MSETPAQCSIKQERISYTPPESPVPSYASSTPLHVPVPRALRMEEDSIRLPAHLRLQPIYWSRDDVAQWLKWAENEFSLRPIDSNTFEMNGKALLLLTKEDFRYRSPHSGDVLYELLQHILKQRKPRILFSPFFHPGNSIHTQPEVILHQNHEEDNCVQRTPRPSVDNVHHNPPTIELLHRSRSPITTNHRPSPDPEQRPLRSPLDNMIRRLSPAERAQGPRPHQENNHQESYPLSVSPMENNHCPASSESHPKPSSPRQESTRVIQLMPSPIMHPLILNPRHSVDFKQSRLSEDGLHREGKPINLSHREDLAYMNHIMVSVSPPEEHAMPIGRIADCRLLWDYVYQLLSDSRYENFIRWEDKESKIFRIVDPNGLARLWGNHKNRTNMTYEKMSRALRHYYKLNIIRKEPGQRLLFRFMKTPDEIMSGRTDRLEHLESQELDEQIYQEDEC
# Sequence of ETV5 (P41161 whole entry): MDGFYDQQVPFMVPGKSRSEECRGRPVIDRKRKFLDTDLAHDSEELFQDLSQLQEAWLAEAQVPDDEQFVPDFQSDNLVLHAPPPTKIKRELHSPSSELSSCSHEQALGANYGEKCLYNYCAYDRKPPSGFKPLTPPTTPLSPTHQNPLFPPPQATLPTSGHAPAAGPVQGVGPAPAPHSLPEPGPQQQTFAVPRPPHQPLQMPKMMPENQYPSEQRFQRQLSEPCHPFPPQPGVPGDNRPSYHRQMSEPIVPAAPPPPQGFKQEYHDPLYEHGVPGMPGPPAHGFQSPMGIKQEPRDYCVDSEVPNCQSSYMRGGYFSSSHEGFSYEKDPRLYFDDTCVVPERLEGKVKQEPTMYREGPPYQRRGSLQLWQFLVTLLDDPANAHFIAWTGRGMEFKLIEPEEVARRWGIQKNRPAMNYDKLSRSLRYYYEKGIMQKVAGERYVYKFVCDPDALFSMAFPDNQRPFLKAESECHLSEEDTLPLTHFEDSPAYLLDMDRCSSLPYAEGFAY
# Sequence of HSF1 (Q00613 whole entry): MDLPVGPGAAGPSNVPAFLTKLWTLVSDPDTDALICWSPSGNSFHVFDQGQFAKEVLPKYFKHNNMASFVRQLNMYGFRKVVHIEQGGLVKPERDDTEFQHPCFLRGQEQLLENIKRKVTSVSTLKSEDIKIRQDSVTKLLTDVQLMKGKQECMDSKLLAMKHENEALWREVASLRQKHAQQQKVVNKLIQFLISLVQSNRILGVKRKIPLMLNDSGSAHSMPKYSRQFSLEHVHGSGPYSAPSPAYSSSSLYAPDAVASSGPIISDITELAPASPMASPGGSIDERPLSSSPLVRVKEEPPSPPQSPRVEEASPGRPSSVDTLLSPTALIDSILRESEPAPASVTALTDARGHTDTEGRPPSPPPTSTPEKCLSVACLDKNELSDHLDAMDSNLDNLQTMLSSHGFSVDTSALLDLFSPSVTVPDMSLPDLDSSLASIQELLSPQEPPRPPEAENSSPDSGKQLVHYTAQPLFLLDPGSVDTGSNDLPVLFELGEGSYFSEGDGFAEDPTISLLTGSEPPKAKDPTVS
# Sequence of ETV1 (P50549 whole entry): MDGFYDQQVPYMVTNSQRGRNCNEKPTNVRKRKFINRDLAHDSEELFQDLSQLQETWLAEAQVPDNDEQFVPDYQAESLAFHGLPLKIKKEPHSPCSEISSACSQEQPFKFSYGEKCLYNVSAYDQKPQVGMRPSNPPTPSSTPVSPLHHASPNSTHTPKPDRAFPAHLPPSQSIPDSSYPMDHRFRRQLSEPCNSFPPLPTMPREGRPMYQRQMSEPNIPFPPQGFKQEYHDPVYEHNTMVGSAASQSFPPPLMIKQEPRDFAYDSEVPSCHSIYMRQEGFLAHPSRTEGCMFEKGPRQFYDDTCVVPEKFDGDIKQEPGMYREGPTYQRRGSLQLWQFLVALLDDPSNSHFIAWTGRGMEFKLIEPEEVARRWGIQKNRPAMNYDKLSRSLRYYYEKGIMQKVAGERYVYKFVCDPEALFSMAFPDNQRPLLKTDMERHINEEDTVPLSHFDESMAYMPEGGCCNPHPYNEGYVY
# Sequence of ELF4 (Q99607 whole entry): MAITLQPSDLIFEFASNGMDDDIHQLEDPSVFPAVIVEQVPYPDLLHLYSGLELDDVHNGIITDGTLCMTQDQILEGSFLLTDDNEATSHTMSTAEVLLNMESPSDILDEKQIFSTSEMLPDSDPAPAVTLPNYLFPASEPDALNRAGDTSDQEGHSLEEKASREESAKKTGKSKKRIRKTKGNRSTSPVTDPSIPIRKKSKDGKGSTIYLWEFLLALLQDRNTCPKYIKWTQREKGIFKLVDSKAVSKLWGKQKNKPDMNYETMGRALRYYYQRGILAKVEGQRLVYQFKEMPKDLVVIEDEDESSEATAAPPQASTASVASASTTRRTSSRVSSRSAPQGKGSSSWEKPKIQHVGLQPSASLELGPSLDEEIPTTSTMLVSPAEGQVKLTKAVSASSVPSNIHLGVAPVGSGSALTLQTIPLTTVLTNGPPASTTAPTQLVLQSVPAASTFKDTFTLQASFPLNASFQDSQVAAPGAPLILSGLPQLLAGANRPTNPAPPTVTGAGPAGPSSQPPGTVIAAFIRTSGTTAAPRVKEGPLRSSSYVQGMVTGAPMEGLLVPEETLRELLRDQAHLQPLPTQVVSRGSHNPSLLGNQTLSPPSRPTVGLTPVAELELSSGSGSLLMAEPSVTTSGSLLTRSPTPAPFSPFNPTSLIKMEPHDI
sequence,measurement,setting,value
TAGTTT,binding signal,FEV,"1.09 fold enrichment (6-mer frequency, TF over GST control)"
same,binding signal,ETV5,"1.18 fold enrichment (6-mer frequency, TF over GST control)"
same,binding signal,HSF1,"1.27 fold enrichment (6-mer frequency, TF over GST control)"
same,binding signal,SPIC,"1.21 fold enrichment (6-mer frequency, TF over GST control)"
same,binding signal,ELF4,"1.21 fold enrichment (6-mer frequency, TF over GST control)"
same,binding signal,ELK4,"1.4 fold enrichment (6-mer frequency, TF over GST control)"
same,binding signal,ETV2,"1.17 fold enrichment (6-mer frequency, TF over GST control)"
same,binding signal,ELF3,"1.34 fold enrichment (6-mer frequency, TF over GST control)"
same,binding signal,CRX,"1.3 fold enrichment (6-mer frequency, TF over GST control)"
same,binding signal,ETV1,"1.24 fold enrichment (6-mer frequency, TF over GST control)"
same,binding signal,ERF,"1.36 fold enrichment (6-mer frequency, TF over GST control)"
same,binding signal,ETV3L,"1.31 fold enrichment (6-mer frequency, TF over GST control)"
same,binding signal,ETS2,"1.19 fold enrichment (6-mer frequency, TF over GST control)"
same,binding signal,SPDEF,"1.16 fold enrichment (6-mer frequency, TF over GST control)"
same,binding signal,ETV7,"1.19 fold enrichment (6-mer frequency, TF over GST control)"
same,binding signal,ELF5,"1.18 fold enrichment (6-mer frequency, TF over GST control)"
same,binding signal,ETV3,"1.32 fold enrichment (6-mer frequency, TF over GST control)"
same,binding signal,ETV6,"1.23 fold enrichment (6-mer frequency, TF over GST control)"
